Reference: PubChem BioAssay AID1508600 (Functional Genomics Laboratory (NCATS/FGL), 2020)
Screen size: about 53,000 sequences; about 3,700 (7%) were called active. The entries come from a sample that favours actives as a whole. Unmarked numbers belong to inactive results.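 The calls were made as follows: active = gene knockdowns whose robust z-score for IL-1 alpha signal is at least 2 or at most -2, so actives lie on both sides; inactive = the rest.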

experiment: Components of the Cytosolic LPS Sensing Pathway: Gene Identification via Genome-wide siRNA Screen; details: RAW264.7 macrophages, IL-1a HTRF, actives lie on both sides, screened at 100 nM (by protocol), cells primed 5 h with Pam3CSK4 first
Excerpt: Non-canonical inflammasome activation by cytosolic LPS is a critical component of the host response to Gram-negative bacterial infection, however we lack a comprehensive understanding of the cellular processes that control this pathway. Here we describe a genome-wide siRNA screen to identify genes regulating the mouse macrophage IL-1 alpha response to cytosolic LPS.
RAW264.7 cells were maintained in complete DMEM media, comprising DMEM with 4.5 g/L glucose, 10% FBS (Gemini Bio-Products, West Sacramento, CA), 2 mM Glutamine (Lonza) and 20 mM HEPES (Lonza), hereafter complete DMEM.
The RNAi screen was conducted in 384-well format using the Ambion Silencer Mouse Genome siRNA Library (#4391425), which consists of three unique, nonoverlapping, nonpooled siRNAs for each of 17,000 gene targets. siRNA reagents ([…]) were stamped into 384-well white flat-bottom microplates (Corning, 3570) using a Velocity11 VPrep liquid handling system (Agilent) integrated into a BioCel robotic platform (Agilent) in columns 1-22, leaving columns 23-24 empty for negative (Ambion, Negative control #1) and positive (mouse Casp4) controls, respectively. The median value of each plate's negative control column was used to normalize sample wells, and the positive control was used to assess transfection efficiency and assay performance.
Lipofectamine RNAiMAX Transfection Reagent ([…]; Invitrogen) was added in […] serum-free, antibiotic-free media to plate wells using a Thermo Scientific Matrix WellMate and Microplate Stacker. Plates were incubated for 45 min at room temperature to allow for the sufficient formation of siRNA-lipid complexes. Cells were seeded at a density of 1x10^4 cells per well in 20 microL media containing 20% (vol/vol) FBS without antibiotics. The final concentration of siRNA in each well was 100 nM. Cells were cultured for 48h at 37 degrees C in 5% CO2 before addition of […] of TLR ligand Pam3CSK4 for 5 hours. The medium was then removed, replaced with […] growth media and cell were transfected with […] of LipidA and TransIT-TKO (Mirus) for 24 hour. At the end of the LipidA treatment, […] of supernatant was transferred to a 384 Greiner Bio-one non-binding low volume plate and […] of IL-1a HTRF reagent (Cisbio, 62MIL1APEH) was added and incubated at room temperature overnight. The plates were read on an EnVision plate reader (PerkinElmer). Cell viability was measured by adding 20ul Cell Titer Glo to the original plate and running a luminescence read on the EnVision. The quantified IL-1a signal for each siRNA gene-targeted well was divided by the median of the negative control wells and multiplied by 100 to achieve a negative control normalized value for each well/siRNA. This normalized value was then used to generate a robust z-score by first taking the log of each value and then by subtracting the median and dividing by the […].

Row | Sequence | z-score
1 | GGAGUUUCGCAUGAGCCUGTT against Shroom1 | -0.0803
2 | GGAGGUAACGCAUGUUACATT against 4930483J18Rik | 0.393
3 | GGAUUUUCAAUUCAUACCCTT against Psmb1 | -0.189
4 | GCCGUGAUGCCUAAAAUGCTT against Olfr543 | -0.306
5 | GGACCACUCCAAGAGUUCUTT against Ncapd3 | 2.88 (active)
6 | GGAAACUUGUUGAAGAGAUTT against Ptprz1 | 2.37 (active)
7 | UGGCCACGACCCUGAACUUTT against Ghrhr | 0.56
8 | GCCUCGAUGCAAGAUGAUGTT against C2cd2l | -0.82
9 | GGAGGUUCUACCCUGUUCATT against Actr1a | 0.48
10 | GGUCCACACCAGACAUCAATT against Wfdc5 | 0.263
11 | GCAUCUACUAUCCAAGUGATT against Alox8 | 2 (active)
12 | GGAUGAAGUUCUUUUUCAATT against Pdcd11 | 2.28 (active)
13 | GGAAUUUUAUGCCAAGAAUTT against Hip1r | -3.89 (active)
14 | GGGAAUGAACCUAGAAGAGTT against Tymp | -1.2
15 | GCUAUCCUCAAUUGCACACTT against Atxn3 | 1.49
16 | CGGGACACUUGAAUUGGCUTT against Frmd4a | -2.25 (active)
17 | GGAUCCUGGAUAAUCUGGGTT against Plscr1 | -1.35
18 | GGAUAUCGAGGAGAUGAUCTT against Aoc3 | -2.17 (active)
19 | CCUGGUAAUCACAAUUUCGTT against Tor1b | -0.655
20 | CGUUUGAUACCAAAGAUUUTT against Onecut3 | -1.12
21 | CCAGUUCCGGUCAGAUUAUTT against Gnal | -1.55
22 | GGAUGUGAUCCUACUGACATT against Tmem208 | 0.793

Row | Sequence | z-score
23 | GCUCUGACCAUCCUUAGCUTT against Olfr938 | -2.62 (active)
24 | GGGCUGCUGCUUAGCAAUCTT against Egln3 | -0.0783
25 | CCAUUUACCCAUGCGGCUATT against Creb3l2 | -1.94
26 | GGAGUUCCUAUUUAAUCCCTT against Hoxb8 | -0.419
27 | GGUUCACGGUUUAUAAAGUTT against Sgk3 | -0.652
28 | GGAGAGUGUGUUUUCAGGCTT against Bop1 | 3.08 (active)
29 | GGAAGCAACUUGGAAUUUGTT against Ctnna3 | 0.886
30 | CCUUGCCAUAAGUGAUUUATT against Npffr2 | 0.876
31 | GGAUGAAUGGAAUUUACUGTT against Fbh1 | 0.406
32 | GGCCAAGAAGACAAGAAAATT against Ddx54 | 0.502
33 | GCUAUGUGUUGAUUUAAAGTT against Pdk1 | 0.422
34 | GCUAUCCCUUUAUGUAACATT against Prl7b1 | -0.224
35 | GCUUCAUCUUACCUACUCATT against Synb | -0.825
36 | CCUCAACCGGCAGUUCUUGTT against Uba2 | -0.574
37 | GGAAAAGGCAAUCGUUUCUTT against Mtg2 | 0.278
38 | GCAAACUGUCCUAUCUUGGTT against Cacna1d | 0.84
39 | GAAUUGUCUUACUUGGAAATT against Gimap4 | 2.05 (active)
40 | GGCAAUUACCCACCCUGUUTT against Mfsd6 | -2.57 (active)
41 | GGAAAGCUCUCAAUACCUGTT against Olfr633 | -0.688
42 | GGCCAUCCGCAUUUUUUCCTT against Mex3b | -0.34
43 | CCCAAAGCUAUCAUAUCAATT against Aff4 | 0.508
44 | GGUUUCUUUGCCUACCCAGTT against Prrc2b | -1.13

Row | Sequence | z-score
45 | GCUGGCAGUUUGUAAGUAGTT against Faxc | -0.653
46 | GGUGGACUUCGAGAACAUATT against Cyp2d26 | 0.75
47 | GGAUAAGUGGUCUGCACUATT against Ube2c | -0.412
48 | GGAAAAUGCCUCAAGACUUTT against Wdr5b | -0.0565
49 | GGCAGGAGAAAGGCCUUUUTT against Olfr535 | 0.123
50 | GUACUUUCUUGAACCAGAGTT against Cacng7 | -0.486
51 | CCGAUUGAAAUAUGAAUCCTT against Cuedc1 | 1.22
52 | CCAAUUCCUGGGUGCACACTT against Olfr309 | -0.691
53 | GGCUAAAGAAUAAAGAUCCTT against Cadm2 | 1.66
54 | GUGGUAAACAGAAUGGUGATT against Ccdc92b | -1
55 | CUUCUUGGUGGGUCUGACUTT against Taar7e | -2.63 (active)
56 | GCAUUCAGUUGGGACAGUATT against Hsh2d | 0.443
57 | GGUAUUCUAUAAGCUCCUUTT against Dennd1a | -2.07 (active)
58 | GGACCUUGAGAAAGUAGUCTT against Ms4a10 | 0.651
59 | GGCUACAAAGAUGCAGACUTT against Pi4k2a | 0.22
60 | GCUUCUGGUUUUCGGCUAUTT against Sfswap | 0.427
61 | GGCAUUUAUUAUCAGGCUGTT against Pes1 | 0.665
62 | GGAGCACUUUAAGUUAUACTT against Rnf225 | 1.73
63 | GGUGCUGAAGAAGCACCAUTT against Stat5a | 0.271
64 | GCUUCGACACUUUAUUUCUTT against Cnp | 0.26
65 | GGAGCAACAGAGAUUUCUUTT against Sergef | 2.07 (active)
66 | CCAUCUCAUUCCUUACCAGTT against Gm4736 | -1.79

Row | Sequence | z-score
67 | GGCCUUCUCUGACUUUCUGTT against Zfp324 | -0.633
68 | GCGGGUGAAAUACACCAAGTT against Trim28 | -2.2 (active)
69 | GCGAGAUUCUUGCUUACUCTT against Slc66a2 | -0.472
70 | CGGCCUAACAGCCAGACUUTT against 1700013G24Rik | 0.9
71 | GGUUUUGUGGGAAGAGUCATT against Ccdc163 | -2.99 (active)
72 | GGAUUUUCUCUAUGCAGGCTT against Dcaf15 | 0.0862
73 | GGCAGUCUUGUCCCUUGUATT against Myl12a | -0.74
74 | GUUCACACACGAAUUUGACTT against H2-Oa | -2.32 (active)
75 | GCAGCUGUCCGUAUAUCUUTT against Uxt | 0.377
76 | GUUCUUAUAUAGGAUUGUGTT against Xkr9 | -0.782
77 | GUUAUAGCGGCGAAGGUGUTT against Maml3 | 1.02
78 | GCUUUAAUUGUGAAAGCACTT against Miga1 | -2.26 (active)
79 | GGUGAACUUUACCUUCAACTT against Mov10 | 0.867
80 | GGAAAUGAAGCUCAUGGAATT against Dcdc5 | -1.44
81 | GGCUAAUGUAUCGUCUGAGTT against Asb16 | 3.06 (active)
82 | GCAACACAAGUCAUGAAGUTT against Gabpb2 | 0.628
83 | GGAACUGACUGCCUAUUCCTT against Gnb3 | 1.08
84 | GCUAAACUCGCUCAAUCUGTT against Cd14 | 0.537
85 | GCAGAUAUUUUUGUAAGCATT against Csmd1 | -0.644
86 | CCUAUUGAGUCAUCCAUCGTT against Utp25 | -0.586
87 | GGCGAAGUGGUUAAAAGUGTT against Ifnar1 | -0.141
88 | GGUUAUCGCAUUUGGUGGUTT against Olfr1511 | 0.104

Row | Sequence | z-score
89 | GGACUUACCUUUAACCAACTT against Slc30a4 | 0.42
90 | GGAAUGUUGGAAUCAAUUGTT against Gcm1 | 2.83 (active)
91 | GGCUUUUCUGGCUAUCCACTT against Anxa7 | -0.774
92 | GCUCUUGAUGUUUAGAGUUTT against Usp17lf | 0.345
93 | GGAGAUGGCCACCUAUUUGTT against Csnk1g2 | -0.325
94 | GCAAGCACGGAGAACCAAUTT against Selenoi | -0.212
95 | GACCUUCCAGGUCAAGUUGTT against Plcg1 | 2.56 (active)
96 | GCCUAAAAAAUCUCUGUGATT against Zswim3 | -2.77 (active)
97 | UAUUGUCACCGUCUUAGGCTT against Olfr1028 | -2.84 (active)
98 | CCAAGAUUCUCCUGAAUUATT against Plod2 | -0.183
99 | GCUGAUCCAACUGGAAUCUTT against Cep164 | 0.61
100 | GGCUACCAUAGGUUUUAAUTT against Serinc4 | 0.946
101 | GGGAAUGAGUCAGCUCUUUTT against Cd163 | -0.667
102 | GGGCUGCUAUUUUGAUGGUTT against Chrd | 0.704
103 | GGAGCUGUUUUUCCACUCCTT against Phlda2 | -0.337
104 | GGAAGACCUUGUGUUUGCATT against Mmp13 | -0.692
105 | GGAAACUUUCUAAAUGCUGTT against Pja1 | -0.0964
106 | GGAGGUAUGGCGGUGAUUATT against Krt77 | 0.718
107 | GGUUCGUCGCCUUUUAGGGTT against Alx4 | 3.74 (active)
108 | GCCUCGUGAAUAAUUGAAATT against Ddt | 0.967
